Measurements: the supplement of paper PMC10338343
± gives the standard deviation.

What follows are sequences tested on MILI (PIWIL2) piRISC loaded with L1MC piRNA (26 nt) (assay: pre-steady-state target cleavage rate (min^-1); guide: L1MC piRNA 5'p-UAACUAAAUACUAUGCAAGCUGUAGG; MIWI and MILI are mouse PIWI proteins and EfPiwi is from a freshwater sponge; tags in brackets are library labels; higher = faster piRNA-guided slicing of the target). Details: auxiliary factor: 500 nM mouse GTSF1.
Procedure, shortened: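 In Cleave-'n-Seq, a transcribed, DNA-blocked target RNA library (0.1 nM) was combined with 1 nM active affinity-purified piRISC bearing one synthetic guide, with or without 500 nM GTSF1 partner protein. Reactions ran in HEPES–potassium acetate buffer at 33 °C for 0–8 or 0–960 min. Uncleaved targets were sequenced and normalised to depth and to weakly complementary targets, three trials were pooled, and k3 was capped at 0.0001 min^-1. The pre-steady-state cleavage rate was obtained by fitting a burst-and-steady-state model.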

Row | Sequence | pre-steady-state target cleavage rate
1 | UCCUGGAUCAGCUUGCAUAGUAAAAACAAA | 0.027 ± 0.0099
2 | UCCUGGUAGAGCUUGCAUAGAAUUUAGUUA | 0.0311 ± 0.0054
3 | UCCUGGAUGUCCAUGCAUACUAUUUAGUUA | 0.0122 ± 0.0052
4 | UCCUGGAUGUGCAUGCAUAGAAUUUAGUUA | 0.00714 ± 0.0044
5 | UCCUGGUACAGCUACGAUAGUAUUUAGUAA | 0.183 ± 0.034
6 | UCCUGGAUGAGCAACCAUAGUAUUUAGUAA | 0.0492 ± 0.016
7 | UCCUGGAUGUCGAUGUCAUAGUAUUUAGUUA | 0.0067 ± 0.0037
8 | UCCUGGAUGUCGUUGCAUAGUAUUUUGUUA | 0.194 ± 0.044
9 | UCCUGGAACAGCUUGCUAAGUAUUUAGAAA | 0.0282 ± 0.01
10 | UCCUGCUACAGCUUGCAUGAGUAUUUAGUUA | 0.0058 ± 0.0041
11 | UCCUGCUACAGCUACCAUAGUAUUUAGUAA | 0.158 ± 0.029
12 | UCCUGGAUGUCGAUGGAUAGUAUUUUGUUA | 0.00767 ± 0.0043
13 | UCCUGGAACAGCUUGCAUAGUAUAAUCAAA | 0.0568 ± 0.016
14 | UCCUGGUACAGCUUGGUAAGUAUUUAGAAA | 0.0185 ± 0.0092
15 | UCCUGGUACACGUUGCAUAGUAUUUAGAAA | 0.0229 ± 0.011
16 | UCCUGCUACACGUUGCAUAGUAUUUAGAAA | 0.0396 ± 0.013
17 | UCCUGGAUGUCGAAGUCAUAGUAUUUAGUUA | 0.00447 ± 0.003

Row | Sequence | pre-steady-state target cleavage rate
18 | UCCUGGAUGUGCUUGGAUAGUAUUUAGAUA | 0.00891 ± 0.0052
19 | UCCUGGAUGUCGAUGCAUACUAUUUAGUUA | 0.0178 ± 0.0056
20 | UCCUGGAUGAGCUUGCAUUGAAUUUAGUUA | 0.00697 ± 0.0027
21 | UCCUGGUACAGCUAGCAUAGAAUUUAGUUA | 0.313 ± 0.084
22 | UCCUGGAUGUCGAUGAAUAGUAUUUAGUUA | 0.00887 ± 0.0033
23 | UCCUGGUACAGCUUGCAUACUAUUUACUUA | 0.05 ± 0.014
24 | UCCUGGAACAGGAAGCAUAGUAUUUACAAA | 0.061 ± 0.02
25 | UCCUCCUACAGCAACCAUAGUAUUUAGUAA | 0.255 ± 0.043
26 | UCCUGGAACAGCUUGCAUCAGUAUUUAGUUA | 0.0151 ± 0.0061
27 | UCCUGGAUGAGCUUGCAUAGUAUUUUGUAA | 0.0267 ± 0.011
28 | UCCUGGAUCAGCUUCCAUUGUAUUUAGUUA | 0.0508 ± 0.0093
29 | UCCUGGAUCAGCUAGCAUAGUAUUUACAAA | 0.127 ± 0.023
30 | UCCUGGAUGUCCUACCAUAGUAUUUAGUUA | 0.0632 ± 0.015
31 | UCCUGGUACAGCUUGCAUAGAAUAUAGUUA | 0.102 ± 0.028
32 | UCCUGGAUGUCGUUGACAUAGUAUUUAGUUA | 0.0142 ± 0.0054
33 | UCCUGGAUGUCGUUGCAUAGUAAUAAGUUA | 0.0113 ± 0.004

Same assay, conditions: auxiliary factor: none (no GTSF1)

Row | Sequence | pre-steady-state target cleavage rate
34 | UCCUGGAUCAGCUUGGAUAGUAUUUUCAAA | < 0.0001
35 | UCCUGGAUGUCGAACGUAUGUAUUUACAAA | < 0.0001
36 | UCCUGGAUCAGCUACCAUAGUAUUUACAAA | < 0.0001
37 | UCCUGGAUCAGCUUGCAAUCUAUUUACAAA | < 0.0001
38 | UCCUGGAUGUCGAACGUAUGUACUUUAGUUA | < 0.0001
39 | UCCUGGAUGUCGAACGAAUAGUAUUUAGUUA | < 0.0001
40 | UCCUGGAUGUCGAAGCAUUGUAUAUAGUUA | < 0.0001
